Measurements reported in PubChem BioAssay (Tox21).
Results filed as inconclusive are left out. Where a call stands in place of a potency, no number is given. Values without a mark were called inactive. Active and inactive are the calls of the source. Calls come from the whole dose curve.

experiment: p53 small molecule agonists, cell-based qHTS assay with rat liver microsomes (AID 1963578); conditions: HCT-116 p53RE-bla, beta-lactamase ratio, 16 h; series mostly up to 66 µM
Text: U.S. Tox21 Program National Center for Advancing Translational Sciences [NCATS] Division of Preclinical Innovation [DPI] U.S. Environmental Protection Agency [EPA] National Institutes of Environmental Health Sciences [NIEHS] National Toxicology Program [NTP] U.S. Food and Drug Administration [FDA] Tox21 Assay Overview: p53, a tumor suppressor protein, is activated following cellular insult, including DNA damage and other cellular stresses. The activation of p53 regulates cell fate by inducing DNA repair, cell cycle arrest, apoptosis, or cellular senescence. The activation of p53, therefore, is a good indicator of DNA damage and other cellular stresses. […] The activation of the reporter gene under culture conditions can be detected by fluorescence intensity. This cell line was used to screen the Tox21 10K compound library in the condition of presence of rat liver microsomes and to identify agonists that activate the p53 signaling pathway after in vitro metabolic activation (Ooka et al., Archive of Toxicology 96:1975-1987, 2022).
Tox21 Assay Protocol Summary: The p53RE-bla cells were dispensed at 4,000cells/3ul/well in 1536-well black-clear bottom plates. After the assay plates were incubated at 37 C, 5% CO2 incubator for 5 hours, 23 nL of compounds dissolved in DMSO, positive controls or DMSO only was transferred to the assay plate. Following compound addition, 3 uL of rat liver microsomes (Molecular Toxicology, Boone, NC) at final concentration of 0.5 mg/mL and 1uL of Beta-Nicotinamide adenine dinucleotide 2-phosphate (NADPH) at final concentration of 0.5 mg/mL were transferred to the assay plate. The plates were incubated at 37 C for 16 hours. 1 uL of LiveBLAzer detection mixture was added to each well and the plates were incubated at room temperature in the dark for 2 h.

| SMILES | Potency | activation |
| --- | --- | --- |
| OCC(O)c1ccccc1 (stereo not given) | inactive |  |
| COc1cc(NS(=O)(=O)c2ccc(N)cc2)nc(OC)n1 | inactive |  |
| CCN(CC)C(=O)Nc1ccc(OCC(O)CNC(C)(C)C)c(C(C)=O)c1 (stereo not given) | inactive |  |
| Nc1ccc(Cl)cc1[N+](=O)[O-] | inactive |  |
| CC(=O)CC(=O)OC(C)(C)C | inactive |  |
| C=CC(OCC)OCC | inactive |  |
| CC(C)=CCOC(=O)c1ccccc1 | inactive |  |
| CC1=CC(=O)CC(C)(C)C1=O | inactive |  |
| C[C@H]1O[C@H](O[C@H]2[C@H](O)[C@@H](O)[C@@H](O[C@H]3[C@H](O)[C@@H](O)[C@H](O)O[C@@H]3CO)O[C@@H]2CO)[C@H](O)[C@@H](O)[C@@H]1N[C@H]1C=C(CO)[C@@H](O)[C@H](O)[C@H]1O | inactive |  |
| Cc1ccccc1C#N | inactive |  |
| Cc1cccc(C)c1OCC(=O)N[C@@H](Cc1ccccc1)[C@@H](O)C[C@H](Cc1ccccc1)NC(=O)[C@H](C(C)C)N1CCCNC1=O | inactive |  |
| N#Cc1cc2ccccc2c2ccccc12 | inactive |  |
| C=COCC1CCC(COC=C)CC1 (stereo not given) | inactive |  |
| Cc1cc(SC2=C(O)C[C@@](CCc3ccc(N)cc3)(C(C)C)OC2=O)c(C(C)(C)C)cc1CO | inactive |  |
| CCN(CC)CCOC(=O)C1(c2ccccc2)CCCC1 | inactive |  |
| CC(=O)c1ccc(C(C)=O)cc1 | inactive |  |
| CN(C)CCCSc1ccccc1NC(=O)/C=C/c1ccccc1 | inactive |  |
| CN(C(=O)C(Cl)Cl)c1ccc(OC(=O)c2ccco2)cc1 | inactive |  |
| COc1ccc(C)cc1[N+](=O)[O-] | inactive |  |
| N#CCC(=O)NN | inactive |  |

| SMILES | Potency | activation |
| --- | --- | --- |
| C=CCNc1nc(NCC=C)nc(N2CCN(C(c3ccc(F)cc3)c3ccc(F)cc3)CC2)n1 | inactive |  |
| O=C(CCN1CCN2CCCC2C1)N1c2ccccc2Sc2ccc(Cl)cc21 (stereo not given) |  | 1.06% [at 13.6 µM] |
| N=C1C=CC(=C(c2ccc(N)cc2)c2ccc(N)cc2)C=C1 | inactive |  |
| CCCCS | inactive |  |
| CC(COC(C)(C)C)OCCCO (stereo not given) | inactive |  |
| CN1CCC(=C2c3ccccc3CC(=O)c3sccc32)CC1 | inactive |  |
| CCCCC(CC)COC(=O)CCCCCCCCC(=O)OCC(CC)CCCC (stereo not given) | inactive |  |
| CC(=O)C1CCCCC1=O (stereo not given) | inactive |  |
| CC(C)(c1ccc(Oc2ccc3c(c2)C(=O)OC3=O)cc1)c1ccc(Oc2ccc3c(c2)C(=O)OC3=O)cc1 | inactive |  |
| CC(=O)NC(=O)c1ccccc1O | inactive |  |
| CN(C)CCOC1=Cc2ccccc2Sc2ccc(Cl)cc21 | inactive |  |
| C#CCOC(=O)[C@@H](C)Oc1ccc(Oc2ncc(Cl)cc2F)cc1 | inactive |  |
| COc1cc2c(cc1OC)C(=O)C(CC1CCN(Cc3ccccc3)CC1)C2 (stereo not given) | inactive |  |
| CCOC(=O)Cc1cccc2ccccc12 | inactive |  |
| CCCCCCCCCCCCC | inactive |  |
| N#C[C@@H]1CC(F)(F)CN1C(=O)CNC1CC2CCC(C1)N2c1ncccn1 (stereo not given in full) | inactive |  |
| CN1CCN(CCCN2c3ccccc3Sc3ccc(C(F)(F)F)cc32)CC1 | inactive |  |
| CCCCCCCCN(C)CCCCCCCC | inactive |  |
| CC(C)(O)C(=O)c1ccccc1 | inactive |  |
| COc1ccc(-n2nc(C(F)F)cc2-c2ccc(S(C)=O)cc2)cc1 (stereo not given) | inactive |  |
